“And” between values parts separate entries of the source, which are not always exact repeats. Equal values may be shown once. Records with an inconclusive call do not appear. The source made the active and inactive calls. The call rests on the fitted dose curve; in most records, active means well fitted curve in the direction sought with a large enough effect; inconclusive means small, poorly fitted or top-dose-only effect, or another doubt; inactive means no such curve, though single readings can be large; an effect the other way counts as inactive or inconclusive.
Experiments:
[1] = qHTS of pediatric cancer cell lines to identify multiple opportunities for drug repurposing: Primary screen for RD cells (AID 1347104); conditions: RD rhabdomyosarcoma viability, CellTiter-Glo luminescence, 48 h; series mostly up to 46 µM; further: nearly all actives have a fitted effect of over 55% in size; further: potency means the concentration at half of the fitted maximal effect
In short: (§1)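 ATP-based luminescence (CellTiter-Glo) quantifies viability after a 48-hour exposure. Compounds are dosed across 8 or 11 final concentrations; DMSO and 2.3 µM bortezomib serve as controls.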

[2] = qHTS of pediatric cancer cell lines to identify multiple opportunities for drug repurposing: Primary screen for MG 63 (6-TG R) cells (AID 1347105); conditions: MG 63 (6-TG R) viability, CellTiter-Glo, 48 h; series mostly up to 46 µM; further: nearly all actives have a fitted effect of over 50% in size; further: potency means the concentration at half of the fitted maximal effect
In short: as §1

[3] = qHTS of pediatric cancer cell lines to identify multiple opportunities for drug repurposing: Primary screen for control Hh wild type fibroblast cells (AID 1347106); conditions: Hh wild-type fibroblast viability, CellTiter-Glo luminescence, 48 h; series mostly up to 46 µM; further: nearly all actives have a fitted effect of over 55% in size; further: potency means the concentration at half of the fitted maximal effect
In short: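 Cells (500-1,000/well) in growth media were settled 5 h at 37 degrees C, then given compounds for 48 h. Viability was read as CellTiter-Glo luminescence. Primary runs used MIPE at 11 points (0.78 nM-46 µM) and NPC at 8 points (0.59 nM-46 µM); follow-ups used 11 points.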

[4] = qHTS of pediatric cancer cell lines to identify multiple opportunities for drug repurposing: Primary screen for OHS-50 cells (AID 1347103); conditions: OHS-50 osteosarcoma viability, CellTiter-Glo luminescence, 48 h; series mostly up to 57.3 µM; further: nearly all actives have a fitted effect of over 40% in size; further: potency means the concentration at half of the fitted maximal effect
In short: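 Cells (500-1,000/well) rested 5 h, then received compounds for 48 h; metabolically active cells were measured by CellTiter-Glo luminescence. Final concentrations spanned up to 46 µM (MIPE, 11-point) or 0.59 nM-46 µM (NPC, 8-point) in primary screens, 11-point in follow-ups.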

[5] = qHTS of pediatric cancer cell lines to identify multiple opportunities for drug repurposing: Primary screen for Rh30 cells (AID 1347107); conditions: Rh30 rhabdomyosarcoma viability, CellTiter-Glo luminescence, 48 h; series mostly up to 46 µM; further: nearly all actives have a fitted effect of over 75% in size
In short: (§2)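 Viability after 48 h compound treatment at 37C, 500-1,000 cells/well, read as ATP luminescence with CellTiter-Glo. Primary screens used 11-point (MIPE, 0.78 nM-46 µM) or 8-point (NPC, 0.59 nM-46 µM) final concentrations; follow-up screens used 11-point dilutions.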

[6] = qHTS of pediatric cancer cell lines to identify multiple opportunities for drug repurposing: Primary screen for Rh41 cells (AID 1347108); conditions: Rh41 rhabdomyosarcoma viability, CellTiter-Glo luminescence, 48 h; series mostly up to 46 µM; further: nearly all actives have a fitted effect of over 70% in size; further: potency means the concentration at half of the fitted maximal effect
In short: as §1

[7] = qHTS of pediatric cancer cell lines to identify multiple opportunities for drug repurposing: Confirmatory screen for NB1643 cells (AID 1347109); conditions: NB1643 neuroblastoma cell viability; series mostly up to 45.9 µM; further: nearly all actives have a fitted effect of over 45% in size; further: potency means the concentration at half of the fitted maximal effect
In short: as §2

[8] = qHTS of pediatric cancer cell lines to identify multiple opportunities for drug repurposing: Confirmatory screen for A673 cells (AID 1347110); conditions: A673 Ewing sarcoma cell viability; series mostly up to 45.9 µM;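 further: cells exposed to compound for 48 h before the viability read; nearly all actives have a fitted effect of over 65% in size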; further: potency means the concentration at half of the fitted maximal effect
In short: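 qHTS titration format: primary MIPE 0.78 nM-46 µM (11 pts), NPC 0.59 nM-46 µM; confirmation 11 pts. 48 h, CTG luminescence.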

[9] = qHTS of pediatric cancer cell lines to identify multiple opportunities for drug repurposing: Primary screen for Rh18 cells (AID 1347102); conditions: Rh18 rhabdomyosarcoma viability, CellTiter-Glo luminescence, 48 h; series mostly up to 46 µM; further: nearly all actives have a fitted effect of over 65% in size
In short: as §2

[10] = qHTS of pediatric cancer cell lines to identify multiple opportunities for drug repurposing: Confirmatory screen for BT-12 cells (AID 1347112); conditions: BT-12 rhabdoid tumor cells, viability; series mostly up to 45.9 µM; further: nearly all actives have a fitted effect of over 55% in size; further: potency means the concentration at half of the fitted maximal effect
In short: as §2

Measured: Potency

CC(C)[N+]1(C)[C@@H]2CC[C@H]1CC(OC(=O)C(CO)c1ccccc1)C2 (some centres not stated)
inactive: [2] | [3]
active: [1] 29.6 µM

COc1cc(Nc2c(C#N)cnc3cc(OCCCN4CCN(C)CC4)c(OC)cc23)c(Cl)cc1Cl
active: [4] 19.5 µM and 2.17 µM | [1] 15 µM and 14.8 µM
inactive: [3]

CN1CCC(=C2c3ccccc3CCc3sccc32)CC1
active: [4] 12.3 µM
inactive: [3] | [5] | [6]

Cc1cc(C2CCCCC2)n(O)c(=O)c1
active: [4] 3.09 µM and 4.32 µM | [1] 7.5 µM and 18.7 µM | [7] 14.7 µM | [8] 11.7 µM

O=C1c2c(O)cc(O)cc2OC(c2ccc(O)c(O)c2)C1O (configuration not stated)
not listed: [2] | [4]
inactive: all other assays above

Cc1cc(Cl)ccc1OCCCC(=O)NO
active: [1] 18.7 µM | [6] 14.8 µM

O=c1ccc2ccc(O)c(O)c2o1
inactive: [9] | [2] | [3] | [5]

Cc1c(OCC(F)(F)F)ccnc1CS(=O)c1nc2ccccc2[nH]1 (configuration not stated)
inactive: [9] | [1] | [3] | [5] | [6]

C[C@@H](c1ncncc1F)[C@](O)(Cn1cncn1)c1ccc(F)cc1F
inactive: [9] | [1]

Cc1ccc(C(=O)c2cc(O)c(O)c([N+](=O)[O-])c2)cc1
inactive: [9] | [1] | [2] | [3] | [5] | [6]

CCN(CC)CCOc1ccc(Cc2ccccc2)cc1
inactive: [9] | [2] | [3] | [6]

Oc1ccc2ccccc2c1SSc1c(O)ccc2ccccc12
active: [3] 23.5 µM

COC1=C(OC)C(=O)C(CCCCCCCCCCO)=C(C)C1=O
inactive: [2] | [3] | [5] | [6]

O=c1cc(N2CCOCC2)oc2c(-c3ccccc3)cccc12
active: [4] 2.73 µM

Cc1nccn1CC1CCc2c(c3ccccc3n2C)C1=O (configuration not stated)
inactive: [9] | [1] | [2] | [3] | [5] | [6]

COCCCN1CCC(NC(=O)c2cc(Cl)c(N)c3c2OCC3)CC1
inactive: [9] | [1] | [2] | [6]

COc1cc2c(N3CCN(C(=O)Nc4ccc(OC(C)C)cc4)CC3)ncnc2cc1OCCCN1CCCCC1
inactive: [2] | [5]
active: [4] 27.3 µM and 19.5 µM | [1] 26.4 µM and 26.6 µM

O=C(NCC1CCCCN1)c1cc(OCC(F)(F)F)ccc1OCC(F)(F)F (configuration not stated)
active: [8] 1.31 µM
not listed: [4] | [7] | [10]
inactive: all other assays above

CC(C)c1ccc2c(c1)c(SC(C)(C)C)c(CC(C)(C)C(=O)O)n2Cc1ccc(Cl)cc1
inactive: [3]

O=C1c2ccccc2-c2n[nH]c3cccc1c23
active: [4] 21.7 µM
inactive: [2] | [3]

CCCCCCCCOc1ccccc1C(=O)Nc1ccc(C(=O)OCC[N+](C)(CC)CC)cc1
inactive: [4] | [2] | [3] | [6]

Cn1c(NCCN(CCO)CCCc2ccc([N+](=O)[O-])cc2)cc(=O)n(C)c1=O
inactive: [9] | [2] | [3] | [5] | [6]

Cc1cccc(-c2[nH]ncc2-c2ccc3ncccc3n2)n1
inactive: [9] | [1] | [3] | [5]

CCc1nc(N)nc(N)c1-c1ccc(Cl)cc1
inactive: [9] | [3] | [6]
active: [1] 10.6 µM and 18.7 µM | [8] 0.329 µM

CC(=O)O[C@H]1C(=O)[C@@]2(C)C([C@H](OC(=O)c3ccccc3)[C@]3(O)C[C@H](OC(=O)[C@H](O)[C@@H](NC(=O)c4ccccc4)c4ccccc4)C(C)=C1C3(C)C)[C@]1(OC(C)=O)CO[C@@H]1C[C@@H]2O (some centres not stated)
inactive: [3]
active: [4] 0.001 µM | [6] 0.0042 µM | [8] 0.0147 µM

Nc1nc(OCc2ccccc2)c2[nH]cnc2n1
inactive: [9] | [1] | [2] | [5] | [7] | [8]

CCCS(=O)c1ccc2nc(NC(=O)OC)[nH]c2c1 (configuration not stated)
active: [4] 27.3 µM | [2] 13.3 µM and 18.7 µM
inactive: [3]

O=c1c(O)c(-c2cc(O)c(O)c(O)c2)oc2cc(O)cc(O)c12
inactive: [9] | [1] | [3]

Cc1c(C(=O)NN2CCCCC2)nn(-c2ccc(Cl)cc2Cl)c1-c1ccc(Cl)cc1
active: [4] 4.85 µM | [1] 18.7 µM | [8] 20.8 µM
inactive: [3] | [6]

Oc1ccc(-c2nc(-c3ccc(F)cc3)c(-c3ccncc3)[nH]2)cc1
active: [1] 29.6 µM | [6] 16.6 µM | [7] 0.928 µM | [8] 1.17 µM | [10] 11.7 µM
inactive: [3]

O=C(NOCC1CC1)c1ccc(F)c(F)c1Nc1ccc(I)cc1Cl
active: [4] 19.3 µM | [1] 9.44 µM and 5.26 µM | [2] 26.6 µM and 11.8 µM
inactive: [3]

CN(c1nccc(=O)[nH]1)C1CCN(c2nc3ccccc3n2Cc2ccc(F)cc2)CC1
inactive: [9] | [1] | [3] | [5] | [6]

CC1(C)CCC(C)(C)c2cc(NC(=O)c3ccc(C(=O)O)cc3)ccc21
inactive: [9] | [1] | [2] | [3] | [5] | [6]

Cc1ccc(S(=O)(=O)NC(=O)NN2CC3CCCC3C2)cc1 (configuration not stated)
inactive: [9] | [2] | [5] | [6]

CC(=O)N1CCN(c2ccc(OC[C@H]3CO[C@](Cn4ccnc4)(c4ccc(Cl)cc4Cl)O3)cc2)CC1
inactive: [3]

CC(C)Oc1ccc2c(=O)c(-c3ccccc3)coc2c1
inactive: [9] | [1] | [2] | [3] | [5] | [6]

Reference: PubChem BioAssay (NCATS)
